In PubChem BioAssay (Tox21):
Values joined by “and” are separate entries in the source; they are usually repeats but may differ in a detail not shown here. Identical values can stand only once. Records with an inconclusive call do not appear. Where a call stands in place of a potency, no number is given. Active and inactive are the calls of the source. Calls follow the shape of the full dose curve.

Assay: qHTS assay for small molecule agonists of the antioxidant response element (ARE) signaling pathway - cell viability counter screen (AID 743203); also: nearly all actives have a fitted effect of over 55% in size
Details: ARE-bla HepG2 viability, CellTiter-Glo luminescence, 16 h; series mostly up to 73.3 µM
Description: National Center for Advancing Translational Sciences [NCATS]
NIH Chemical Genomics Center [NCGC]
U.S. Environmental Protection Agency [EPA]
National Institutes of Environmental Health Sciences [NIEHS]
National Toxicology Program [NTP]
U.S. Food and Drug Administration [FDA]
Oxidative stress has been implicated in the pathogenesis of a variety of diseases ranging from cancer to neurodegeneration. The antioxidant response element (ARE) signaling pathway plays an important role in the amelioration of oxidative stress. The CellSensor ARE-bla HepG2 cell line (Invitrogen) can be used for analyzing the Nrf2/antioxidant response signaling pathway. Nrf2 (NF-E2-related factor 2) and Nrf1 are transcription factors that bind to AREs and activate these genes. The CellSensor ARE-bla Hep G2 cell line contains a beta-lactamase reporter gene under control of the Antioxidant Response Element (ARE) stably integrated into HepG2 cells. The activation of the report gene under culture conditions can be detected by fluorescence intensity. This cell line has been used to screen the Tox21 10K compound library to identify agonists that induce oxidative stress. The cytotoxicity of the Tox21 compound library against the ARE-bla cell line was tested in parallel by measuring the cell viability using CellTiter-Glo assay (Promega, Madison, WI) in the same wells.
Tox21 Assay Protocol Summary:
ARE-bla HepG2 cells were dispensed at 2,000 cells/5 ul/well in 1536-well white wall/solid bottom plates using a Multidrop Combi (ThermoFisher Scientific, Waltham, MA) dispenser. After the assay plates were incubated at 37C/5% CO2 for 5 hrs, 23 nL of compounds dissolved in DMSO, positive controls or DMSO only was transferred to the assay plate by a pintool work station (Kalypsys, San Diego, CA). The plates were incubated at 37C/5% CO2 for 16 hrs, followed by addition of 4 ul/well of CellTiter-Glo reagent into the assay plates using a Flying Reagent Dispenser (Aurora Discovery, San Diego, CA). After 30 min incubation at room temperature, the luminescence intensity in the assay plates was measured using a ViewLux (PerkinElmer, Shelton, CT) plate reader.
Potency is read from the fitted curve at half-maximal effect.

| Compound | Potency |
| --- | --- |
| C[C@]12CC[C@H]3[C@@H](CCC4=CC(=O)CC[C@@]43C)[C@@H]1CC[C@@H]2C(=O)CO | inactive |
| Oc1ccc(O)cc1 | inactive |
| C=C(C)C1CC=C(C)CC1 (stereo not given) | inactive |
| CCCCOCCOCCO | inactive |
| OC(CCl)CCl | inactive |
| O=C=Nc1ccc(Cc2ccc(N=C=O)cc2)cc1 | inactive |
| CCCC(=O)O | inactive |
| O=CCCCC=O | inactive |
| CC(C)CC(C)(O)C#CC(C)(O)CC(C)C (stereo not given) | inactive |
| Clc1nc(Cl)c(Cl)c(Cl)c1Cl | inactive |
| c1cc(N(CC2CO2)CC2CO2)ccc1OCC1CO1 (stereo not given) | inactive |
| O=C(Nc1ccc(Cl)cc1)Nc1ccc(Cl)c(Cl)c1 | 2.42 µM (active) and 2.73 µM (active) and 10.6 µM (active) |
| CNCCCC12CCC(c3ccccc31)c1ccccc12 | 19.3 µM (active) |
| Cn1cnc([N+](=O)[O-])c1Sc1ncnc2nc[nH]c12 | 0.382 µM (active) |
| NC=O | inactive |
| Cc1cccc([N+](=O)[O-])c1C | inactive |
| CC(C)OC=O | inactive |
| Cc1cccc(C(=O)O)c1 | inactive |
| CCC(C)c1ccccc1O (stereo not given) | inactive |
| COc1c(Cl)c(Cl)c(Cl)c(Cl)c1Cl | inactive |

| Compound | Potency |
| --- | --- |
| OC1CCCCCCCCCCC1 | inactive |
| COc1cccc2c1C(=O)c1c(O)c3c(c(O)c1C2=O)C[C@@](O)(C(=O)CO)C[C@@H]3O[C@H]1C[C@H](N)[C@H](O)[C@H](C)O1 | 13.7 µM (active) and 5.31 µM (active) |
| CC(C(=O)O)c1cccc(C(=O)c2ccccc2)c1 (stereo not given) | inactive |
| O=C1OC2(c3cc(Br)c(O)c(Br)c3Oc3c2cc(Br)c(O)c3Br)c2c(Cl)c(Cl)c(Cl)c(Cl)c21 | inactive |
| CCOC(=O)C(C#N)=C(c1ccccc1)c1ccccc1 | inactive |
| O=C(/C=C/c1ccccc1)OCc1ccccc1 | inactive |
| c1ccc2cc(Nc3ccc(Nc4ccc5ccccc5c4)cc3)ccc2c1 | inactive |
| CCCCOCCOCCOCCO | inactive |
| Nc1ccc(Nc2ccccc2)cc1 | inactive |
| Nc1ncn([C@@H]2O[C@H](CO)[C@@H](O)[C@H]2O)c(=O)n1 | inactive |
| O=[N+]([O-])c1ccc2c(c1)Cc1ccccc1-2 | inactive |
| CCCCc1oc2ccccc2c1C(=O)c1cc(I)c(OCCN(CC)CC)c(I)c1 | 34.6 µM (active) |
| CC(=O)C1(C)CC2=C(CCCC2(C)C)CC1C (stereo not given) | inactive |
| CCCCNS(=O)(=O)c1ccccc1 | inactive |
| CN(C)c1nc(N(C)C)nc(N(C)C)n1 | inactive |
| CC(C)OC(=O)C(C)(C)Oc1ccc(C(=O)c2ccc(Cl)cc2)cc1 | inactive |
| c1cc(-c2ccncc2)ccn1 | inactive |
| CC(C)(C)NC(=O)[C@H]1CC[C@H]2[C@@H]3CC[C@H]4NC(=O)C=C[C@]4(C)[C@H]3CC[C@]12C | inactive |
| O=C(COc1ccc(Cl)cc1)N1CCN(Cc2ccc3c(c2)OCO3)CC1 | inactive |
| Brc1cc(Oc2cc(Br)c(Br)c(Br)c2Br)c(Br)c(Br)c1Br | inactive |
